# PubChem BioAssay (Tox21)
# Results filed as inconclusive are left out. Entries that show only a call come without a potency. Active and inactive are the calls of the source. The call rests on the fitted dose curve; in most records, active means well fitted inhibition curve with a large enough effect in the signal ratio in the repeat runs (not every such curve was filed as active); inconclusive means weak or mixed curves, or effect the other way; inactive means no such curve, though single readings can be large or run the other way; the % refers to the signal ratio.
# Molecular target: Vitamin D3 receptor (Homo sapiens) (UniProt P11473)
# Experiment: qHTS assay to identify small molecule antagonists of the vitamin D receptor (VDR) signaling pathway (AID 743223)
# Conditions: VDR-UAS-bla HEK293T, beta-lactamase FRET ratio, 16 h; series mostly up to 61 µM
# From the text: U.S. Tox21 Program National Center for Advancing Translational Sciences [NCATS] NIH Chemical Genomics Center [NCGC] U.S. Environmental Protection Agency [EPA] National Institutes of Environmental Health Sciences [NIEHS] National Toxicology Program [NTP] U.S. Food and Drug Administration [FDA] Tox21 Assay Overview: The vitamin D receptor (VDR), a member of nuclear hormone receptor superfamily, plays a critical role in calcium homeostasis and bone metabolism. It is also involved in cell differentiation and growth, and thrombogenicity.
# Tox21 Assay Protocol Summary: VDR-bla cells were dispensed at 2,000 cells/5 uL of assay medium per well into black wall/clear-bottom 1536-well plates using a Multidrop Combi (Thermo Fisher Scientific, Waltham, MA) dispenser. After the assay plates were incubated at a 37C and 5% CO2 for 4 h, 23 nL of compounds dissolved in DMSO, positive controls or DMSO only was transferred to the assay plate by a Pintool station (Kalypsys, San Diego, CA), followed by addition of 1 uL of 1alpha, 25-Dihydroxy Vitamin D3 (3 nM, final concentration in the wells) using a Bioraptr Flying Reagent Dispenser (FRD) workstation (Beckman Coulter, Indianapolis, IN). The plates were incubated at 37C and 5% CO2 for 16 h, and then 1 uL of LiveBLAzerTM B/G FRET substrate was added using a Bioraptr FRD. The plates were incubated at room temperature for 2 h and fluorescence intensity was measured by an Envision plate reader (PerkinElmer, Shelton, CT).
# Potency means the concentration at half of the fitted maximal effect.
# Chain of Vitamin D3 receptor (Homo sapiens) (P11473 whole entry, looked up): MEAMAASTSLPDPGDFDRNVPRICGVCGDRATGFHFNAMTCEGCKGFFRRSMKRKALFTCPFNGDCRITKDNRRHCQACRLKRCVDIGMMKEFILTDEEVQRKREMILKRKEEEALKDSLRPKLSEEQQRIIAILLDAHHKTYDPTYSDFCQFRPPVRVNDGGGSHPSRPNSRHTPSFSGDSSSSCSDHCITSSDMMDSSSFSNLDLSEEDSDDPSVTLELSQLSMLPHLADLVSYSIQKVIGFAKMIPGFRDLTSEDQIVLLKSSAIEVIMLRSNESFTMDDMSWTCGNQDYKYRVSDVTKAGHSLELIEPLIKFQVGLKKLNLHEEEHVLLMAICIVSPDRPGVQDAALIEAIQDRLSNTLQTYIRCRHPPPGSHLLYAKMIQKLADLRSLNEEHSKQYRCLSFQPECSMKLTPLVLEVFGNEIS
row,SMILES,Potency
1,O=c1c(C2CC(c3ccc(-c4ccc(Br)cc4)cc3)Cc3ccccc32)c(O)sc2ccccc12 (stereo not given),inactive
2,O=C1c2ccccc2C(=O)C1C(=O)C(c1ccccc1)c1ccc(Cl)cc1 (stereo not given),inactive
3,N#CNC#N,inactive
4,Nc1ccccc1C(=O)Oc1ccc2ccccc2c1,inactive
5,Clc1ccc(C(c2ccccc2Cl)C(Cl)(Cl)Cl)cc1 (stereo not given),inactive
6,C[C@]12Cc3nonc3C[C@@H]1CC[C@@H]1[C@@H]2CC[C@@]2(C)[C@H]1CC[C@]2(C)O,inactive
7,S=C=Nc1cccc2ccccc12,inactive
8,c1ccc(OCC2CO2)cc1 (stereo not given),inactive
9,CCCN(CCC)CCc1c[nH]c2ccccc12,inactive
10,N#CC(Cl)Cl,inactive
11,CN(C)C(=S)S,inactive
12,FC(F)(F)c1cccc(C2=CCN(CCc3ccc4ccccc4c3)CC2)c1,inactive
13,C[C@H]1CC[C@@H]2[C@@H](C)[C@H]3[C@H](C[C@H]4[C@@H]5CC=C6CC(O[C@@H]7O[C@H](CO)[C@H](O)[C@H](O[C@@H]8O[C@H](CO)[C@@H](O)[C@H](O)[C@H]8O)[C@H]7O[C@H]7O[C@@H](C)[C@H](O)[C@@H](O)[C@H]7O)CC[C@]6(C)[C@H]5CC[C@]34C)N2C1 (stereo not given in full),inactive
14,CCCCCCCCCCCCCCC(Br)C(=O)O (stereo not given),inactive
15,ClCc1ccc(Cl)cc1Cl,inactive
16,CCCCCCCCCC[N+](C)(C)CCCCCCCCCC,43.6 µM (active)
17,C[C@@H]1CC[C@@]2(OC1)O[C@H]1[C@@H](O)[C@H]3[C@@H]4CC[C@H]5C[C@@H](O[C@@H]6O[C@H](CO)[C@H](O[C@@H]7O[C@H](CO)[C@@H](O)[C@H](O[C@@H]8OC[C@@H](O)[C@H](O)[C@H]8O)[C@H]7O[C@@H]7O[C@H](CO)[C@@H](O)[C@H](O[C@@H]8O[C@H](CO)[C@@H](O)[C@H](O)[C@H]8O)[C@H]7O)[C@H](O)[C@H]6O)[C@H](O)C[C@]5(C)[C@H]4CC[C@]3(C)[C@H]1[C@@H]2C,32.8 µM (active)
18,Oc1cc(Cl)c(Cl)c(Cl)c1,inactive
19,Oc1ccc(C(c2ccc(O)cc2)(C(F)(F)F)C(F)(F)F)cc1,inactive
20,C1CCC2CCCCC2C1 (stereo not given),inactive

row,SMILES,Potency
1,ClC(Cl)=C(Cl)Cl,inactive
2,CC1(C)CC/C(=C/c2ccc(Cl)cc2)C1(O)Cn1cncn1 (stereo not given),inactive
3,O=C(Nc1ccc2[nH]ccc2c1)c1cc2cc(F)ccc2n1Cc1cccc(F)c1,43.6 µM (active)
4,O=C(CCCN1CCC2(CC1)C(=O)NCN2c1ccccc1)c1ccc(F)cc1,inactive
5,CC1(C)C(/C=C(\Cl)C(F)(F)F)C1C(=O)OC(C#N)c1cccc(Oc2ccccc2)c1 (stereo not given),inactive
6,CC(=O)c1cc(C(C)(C)C)cc2c1CCC2(C)C,inactive
7,COc1ccc(N)cc1N,inactive
8,O=c1oc2ccccc2c(O)c1Cc1c(O)c2ccccc2oc1=O,inactive
9,Cn1cc(C2=C(c3cn(C4CCN(Cc5ccccn5)CC4)c4ccccc34)C(=O)NC2=O)c2ccccc21,inactive
10,CN(C)CCc1c[nH]c2ccc(O)cc12,inactive
11,O=[N+]([O-])c1ccc2ccc3cccc4ccc1c2c34,inactive
12,COP(=S)(OC)Oc1cc(Cl)c(Br)cc1Cl,inactive
13,CCN(CC)c1c([N+](=O)[O-])cc(C(F)(F)F)c(N)c1[N+](=O)[O-],inactive
14,Clc1ccc(C(Cl)(Cl)Cl)c(Cl)c1,inactive
15,CNC(C)Cc1ccc2c(c1)OCO2 (stereo not given),inactive
16,N#C/C=C/C#N,inactive
17,COC(=O)N(C(=O)N1CO[C@@]2(C(=O)OC)Cc3cc(Cl)ccc3C2=N1)c1ccc(OC(F)(F)F)cc1,inactive
18,CCCCCCCCCBr,inactive
19,CC(C)CCCCCOC(=O)c1ccccc1C(=O)OCCCCCC(C)C,inactive
20,Clc1ccc(-c2ccc(Cl)c(Cl)c2Cl)c(Cl)c1Cl,inactive
